Test results published in PubChem BioAssay (Tox21).
Records with an inconclusive call do not appear. Entries that show only a call come without a potency. Activity calls are given as the source filed them. Calls follow the shape of the dose curve; as a rule, active = well fitted cell-killing curve with a large enough effect in the repeat runs; inconclusive = weak or mixed curves, or effect the other way; inactive = flat fitted curve, though single readings scatter.

Test: qHTS RealTime-Glo MT Cell Viability Assay in HepG2 cells - 0 hour (AID 1224889); also: nearly all actives have a fitted effect of over 50% in size
Conditions: RealTime-Glo luminescence; series mostly up to 76.8 µM; activity change, negative = cytotoxicity: at the top concentration
From the text: U.S. Tox21 Program National Center for Advancing Translational Sciences [NCATS] NIH Chemical Genomics Center [NCGC] U.S. Environmental Protection Agency [EPA] National Institutes of Environmental Health Sciences [NIEHS] National Toxicology Program [NTP] U.S. Food and Drug Administration [FDA] Tox21 Assay Overview: Measure of cell viability is critical in the cell-base assay. Analysis of cell viability is necessary for the characterization of cell responses to cytotoxic drugs and environmental stress. A RealTime-Glo MT Cell Viability Assay to monitor cell viability in real time of continues cell culture during 40 hours of compound treatment was used to screen Tox21 10K library compounds in HepG2 cells. The RealTime-Glo MT Cell Viability Assay is a nonlytic, homogeneous, bioluminescent method to measure cell viability in real time using a simple, plate-based method. The assay involves adding NanoLuc luciferase and a cell-permeant prosubstrate to cells in culture. Viable cells reduce the proprietary prosubstrate to generate a substrate for NanoLuc luciferase. This substrate diffuses from cells into the surrounding culture medium, where it is rapidly used by the NanoLuc Enzyme to produce a luminescent signal. The signal correlates with the number of viable cells, making the assay well suited for cytotoxicity studies.
Tox21 Assay Protocol Summary: The mixture of HepG2 cell suspension and reagents were dispensed at 600cells/6 ul/well in 1536-well tissue culture treated black solid bottom plates using a Multidrop dispenser. After the assay plates were incubated at a 37 C/5% CO2 incubator for 5 hours, 23 nL of compounds dissolved in DMSO, positive and negative controls was transferred to the assay plate by a pintool work station. The plates were incubated at 37 C for 40 hours. The luminescence intensity were measured at 0h, 8h, 16h, 24h, 32h and 40h time points using ViewLux plate reader during compound treatment.

| Structure (SMILES) | Potency | activity change, negative = cytotoxicity |
| --- | --- | --- |
| COc1ccc(N)c(C)c1 | inactive |  |
| CN(C)CCOC(=O)COc1ccc(Cl)cc1 | inactive |  |
| COc1ccc(CCC(C)=O)cc1 | inactive |  |
| CC1(C)S[C@@H]2[C@H](NC(=O)COc3ccccc3)C(=O)N2[C@H]1C(=O)O | inactive |  |
| COc1ccc(OC)cc1 | inactive |  |
| NCCN1CCNCC1 | inactive |  |
| CC(=O)OCc1ccccc1 | inactive |  |
| C[C@]12CC[C@@H]3c4ccc(O)cc4CC[C@H]3[C@@H]1C[C@@H](O)[C@@H]2O | inactive |  |
| CC(C)(C)c1cc(Cc2cc(C(C)(C)C)c(O)c(C(C)(C)C)c2)cc(C(C)(C)C)c1O | inactive |  |
| CC(=O)OCCOC(C)=O | inactive |  |
| CC(CCl)OP(=O)(OC(C)CCl)OC(C)CCl (stereo not given) | inactive |  |
| C=Cc1ccc(C)cc1 | inactive |  |
| CCCCCCCCCCO | inactive |  |
| CC(C)c1cccc(C(C)C)c1 | inactive |  |
| O=C(O)/C=C/C(=O)O | inactive |  |
| O=C1CCCC1 | inactive |  |
| O=C(OCC1CCC2OC2C1)C1CCC2OC2C1 (stereo not given) | inactive |  |
| C=CCCCCCCCCC(=O)O | inactive |  |
| Clc1ccccn1 | inactive |  |
| N[C@H](Cc1c[nH]c2ccccc12)C(=O)O | inactive |  |

| Structure (SMILES) | Potency | activity change, negative = cytotoxicity |
| --- | --- | --- |
| CC1(C)OC[C@@H]2O[C@@]3(C(=O)O)OC(C)(C)O[C@H]3[C@@H]2O1 | inactive |  |
| O=C(O)c1ccc(S(=O)(=O)N(Cl)Cl)cc1 | inactive |  |
| CC1(C)CC(N)CC(C)(CN)C1 (stereo not given) |  | 6.09% (inactive) |
| CC(=O)c1ccc(O)cc1 | inactive |  |
| Cc1ccc(S(=O)(=O)N=C=O)cc1 | inactive |  |
| C=CC[N+](C)(C)CC=C | inactive |  |
| CC(=O)OC1CC(C)OC(C)O1 (stereo not given) | inactive |  |
| CC(O)CC(C)(C)O (stereo not given) | inactive |  |
| CC(=O)CCC=C(C)C | inactive |  |
| CCCCCCCCCCCC(=O)OC | inactive |  |
| CCO[Si](CCC#N)(OCC)OCC | inactive |  |
| c1ccc2c(c1)Cc1ccccc1-2 | inactive |  |
| C=C(C)[C@H]1CC=C(C)C(=O)C1 | inactive |  |
| OC1C(O)C(O)C(O)C(O)C1O (stereo not given) | inactive |  |
| CCCCCCC=O | inactive |  |
| CCCCCCCCCCCCCCCCO | inactive |  |
| CCc1ccccc1CC | inactive |  |
| Brc1ccc(Br)c(Br)c1 | inactive |  |
| CC(C)(Oc1ccc(CCNC(=O)c2ccc(Cl)cc2)cc1)C(=O)O | inactive |  |
| CC(=O)Oc1ccc(C)cc1 | inactive |  |
